In test [1] the target is Lysosomal acid glucosylceramidase (Homo sapiens) (UniProt P04062). Put plainly: Glucocerebrosidase-p2 (AID 348; in the data active = potency below about 10 µM; also: potency is read from the fitted curve at half-maximal effect). The following applies: purified GBA, blue fluorogenic substrate, 40 min. The method in brief: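 Compounds titrated from 0.6 nM upwards against 0.2 nM enzyme in pH 5.9 citric acid/KH2PO4, taurocholate, tween-20; blue fluorogenic substrate 80 uM, 40 min room temperature, stopped and read Ex 365/Em 440 for AC50.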
Chain of Lysosomal acid glucosylceramidase (Homo sapiens) (P04062 whole entry, looked up): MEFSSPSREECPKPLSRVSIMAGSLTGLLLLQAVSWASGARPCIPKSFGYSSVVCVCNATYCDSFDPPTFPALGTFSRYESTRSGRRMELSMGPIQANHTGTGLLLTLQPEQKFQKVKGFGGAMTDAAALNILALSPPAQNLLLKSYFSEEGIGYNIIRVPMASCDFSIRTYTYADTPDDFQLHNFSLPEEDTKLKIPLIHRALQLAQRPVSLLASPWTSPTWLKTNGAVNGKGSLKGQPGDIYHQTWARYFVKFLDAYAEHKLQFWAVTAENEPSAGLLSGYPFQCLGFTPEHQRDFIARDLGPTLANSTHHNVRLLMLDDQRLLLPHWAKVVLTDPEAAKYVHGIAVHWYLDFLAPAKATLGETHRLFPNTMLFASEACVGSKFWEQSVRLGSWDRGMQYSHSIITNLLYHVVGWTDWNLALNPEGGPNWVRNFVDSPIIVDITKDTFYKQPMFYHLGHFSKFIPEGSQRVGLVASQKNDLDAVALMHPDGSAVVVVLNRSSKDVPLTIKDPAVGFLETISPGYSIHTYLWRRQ

Test [2] is described as follows: AP1 Signaling Pathway (AID 357; active = well fitted curve in either direction with a large enough effect, not every such curve was filed as active; also: % is scaled to controls: 0 for no effect and ±100 for the full control effect). The following applies: ME-180 AP-1-bla reporter, EGF-induced, beta-lactamase ratio, 5 h; at 7.69 µM (top of the series) unless noted. The method in brief:
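AP-1-bla ME-180 cells with beta-lactamase reporter under AP-1 response element, stimulated with EC50 EGF; compounds titrated, 5 hours at 37 degrees Celsius. CCF4 read at 460/530 nm ratio; positive and negative modulators judged by AC50.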

A short description of test [3]: Stat Signaling Pathway (AID 446; active = well fitted curve in either direction with a large enough effect, not every such curve was filed as active;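 also: ME-180 cervical cancer cells given 40 pM IL-6 alongside compound; SIE-controlled beta-lactamase reporter measured as 460/530 nm FRET emission ratio; % is scaled to controls: 0 for no effect and ±100 for the full control effect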). The note with it: ME-180 SIE beta-lactamase reporter, IL-6 stimulated, 5 h; at 7.69 µM (top of the series) unless noted. In short, it runs like this:
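ME-180 SIE-bla cells; overnight plating; cpd + IL-6 40 pM, 5 h, 37 C; LiveBLAzer 2.5 h RT; 460/530 nm emission ratio. Normalized to 300 pM IL-6 and 125 nM JAK inhibitor controls.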

Test [4] deals with Glucocorticoid receptor (Homo sapiens) (UniProt P04150). Kind of test: GR-GFP Redistribution (AID 450;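 active = compounds whose dose series gives a full or clear partial fitted curve of increased nuclear translocation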; also: potency is read from the fitted curve at half-maximal effect). The following applies: U2OS GR-GFP nuclear translocation, laser cytometry, 2 h.
Chain of Glucocorticoid receptor (Homo sapiens) (P04150 whole entry, looked up): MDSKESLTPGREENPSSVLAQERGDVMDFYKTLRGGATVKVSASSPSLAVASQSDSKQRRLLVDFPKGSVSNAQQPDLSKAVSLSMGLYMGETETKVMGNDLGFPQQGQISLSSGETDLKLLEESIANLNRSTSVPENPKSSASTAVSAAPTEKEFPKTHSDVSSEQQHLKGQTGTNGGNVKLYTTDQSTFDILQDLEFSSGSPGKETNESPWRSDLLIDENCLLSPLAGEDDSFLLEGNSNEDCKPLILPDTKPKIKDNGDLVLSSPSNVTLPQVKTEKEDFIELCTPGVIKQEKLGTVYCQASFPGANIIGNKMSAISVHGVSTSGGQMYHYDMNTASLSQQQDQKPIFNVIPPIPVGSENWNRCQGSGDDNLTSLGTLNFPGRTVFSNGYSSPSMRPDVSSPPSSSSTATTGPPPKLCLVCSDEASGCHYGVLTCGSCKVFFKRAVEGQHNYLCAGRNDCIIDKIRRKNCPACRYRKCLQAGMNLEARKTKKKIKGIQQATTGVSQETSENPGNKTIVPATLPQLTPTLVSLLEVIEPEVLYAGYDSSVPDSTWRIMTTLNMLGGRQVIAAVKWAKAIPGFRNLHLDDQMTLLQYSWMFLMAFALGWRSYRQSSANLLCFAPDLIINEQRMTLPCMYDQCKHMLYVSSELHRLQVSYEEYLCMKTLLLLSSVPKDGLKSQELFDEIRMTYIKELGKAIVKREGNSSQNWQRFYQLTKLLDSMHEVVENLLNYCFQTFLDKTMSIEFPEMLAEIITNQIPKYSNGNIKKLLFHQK
Test [5] shares this target. Kind of test: GR-EFC Redistribution (AID 451; calls by dose curve; also: potency is read from the fitted curve at half-maximal effect). The note with it: CHO-K1 GR-EFC translocation, beta-gal luminescence, 2 h. In short, it runs like this:
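CHO-K1 cells expressing nuclear EA and GR-ED fragments of b-gal; compounds titrated up to 46 uM final, 2 h at 37 C. GR nuclear translocation read as complemented b-gal luminescence after 1 h RT detection.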

Test [6] addresses Mitogen-activated protein kinase 10 (Mus musculus) (UniProt Q61831). Put plainly: JNK3 AlphaScreen Assay (AID 530; active = well fitted curve in either direction with a large enough effect, not every such curve was filed as active;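 also: kinase came from lysate of stimulated human HepG2 cells; signal reports phosphorylation of biotinylated GST-cJun 1-79 at Ser73 with 10 µM ATP; % is scaled to controls: 0 for no effect and ±100 for the full control effect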). The note with it: JNK3 lysate, c-Jun phosphorylation; series mostly up to 57.1 µM. The method in brief: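 qHTS format: compounds tested as titrations against IL-1beta/TNF-alpha-activated HepG2 lysate JNK3 with biotin-GST-cJun substrate and 10 uM ATP at room temperature. Loss of anti-phospho-cJun AlphaScreen signal indicates inhibition.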

The target of test [7] is 3',5'-cyclic-AMP phosphodiesterase 4B (Homo sapiens) (UniProt Q07343). Put plainly: qHTS Assay for Inhibitors of PDE-IV (AID 607; active = well fitted activation curve with a large enough effect in the main read-out, with a control signal flat, not every such curve was filed as active; also: % of control where 0% means no effect). The note with it: HEK293 ACTOne CNG channel cells, membrane potential fluorescence; series mostly up to 22.9 µM. In short, it runs like this: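 ACTOne HEK293 cells carry a modified cAMP-gated CNG channel and express endogenous PDE4; plated 1000 cells/well, compounds up to 22.9 uM final. Membrane-potential dye fluorescence (ex 535/em 590) was read; parental cells received 10 uM forskolin + 100 uM RO 20-1724.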
Chain of 3',5'-cyclic-AMP phosphodiesterase 4B (Homo sapiens) (Q07343 whole entry, looked up): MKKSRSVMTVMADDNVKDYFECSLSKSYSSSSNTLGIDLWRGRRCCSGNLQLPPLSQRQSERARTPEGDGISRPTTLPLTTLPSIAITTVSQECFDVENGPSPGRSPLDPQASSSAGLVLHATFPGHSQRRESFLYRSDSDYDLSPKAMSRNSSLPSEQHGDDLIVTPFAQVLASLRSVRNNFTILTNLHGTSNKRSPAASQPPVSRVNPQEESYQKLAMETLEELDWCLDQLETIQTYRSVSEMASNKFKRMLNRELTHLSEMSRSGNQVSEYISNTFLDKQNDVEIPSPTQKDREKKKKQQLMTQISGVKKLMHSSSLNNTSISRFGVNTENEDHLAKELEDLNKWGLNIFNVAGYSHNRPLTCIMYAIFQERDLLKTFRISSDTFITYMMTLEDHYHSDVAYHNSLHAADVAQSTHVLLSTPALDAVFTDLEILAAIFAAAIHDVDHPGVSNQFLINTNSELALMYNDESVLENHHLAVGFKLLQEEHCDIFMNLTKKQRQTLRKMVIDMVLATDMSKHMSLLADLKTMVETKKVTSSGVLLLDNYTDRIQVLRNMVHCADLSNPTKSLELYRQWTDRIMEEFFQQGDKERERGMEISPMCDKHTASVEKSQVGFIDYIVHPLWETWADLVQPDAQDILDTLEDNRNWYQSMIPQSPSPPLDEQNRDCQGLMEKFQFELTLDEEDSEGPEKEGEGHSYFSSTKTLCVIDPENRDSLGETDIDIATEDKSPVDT

Test [8] deals with Dual specificity protein kinase CLK4 (Homo sapiens) (UniProt Q9HAZ1). Put plainly: qHTS Assay for Inhibitors of CDC-like Kinase 4 (Kinase-Glo Assay) (AID 1770). Also: nearly all actives have a fitted effect of over 65% in size. Also: potency is read from the fitted curve at half-maximal effect. The note with it: recombinant Clk4, Kinase-Glo ATP depletion luminescence; series mostly up to 66.7 µM. In short, it runs like this:
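Recombinant human Clk4 (25 nM) phosphorylated RS repeat peptide (100 uM) with 1 uM ATP in Tris pH 7.5/MgCl2/EGTA/DTT/Triton buffer for 4.5 h at room temperature. Residual ATP was quantified by Kinase-Glo luciferase luminescence.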

Test [9] has the same target. Put plainly: qHTS Assay for Inhibitors of CDC-like Kinase 4 (ADP-Glo Assay) (AID 1771). Also: nearly all actives have a fitted effect of over 70% in size. Also: potency is read from the fitted curve at half-maximal effect. The following applies: recombinant CLK4, ADP-Glo luminescence; series mostly up to 80 µM. The method in brief:
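Kinase reaction: Clk4 at 25 nM, RS repeat peptide substrate at 100 uM, ATP at 1 uM, 1 hr, room temperature. Product ADP detected as luciferase signal via ADP-Glo.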
Background: In qHTS, concentration-response curves come from the screen itself.

The target is the same in test [10]. Kind of test: qHTS Assay for Inhibitors of CDC-like Kinase 4 (ADP-FP Assay) (AID 1795). Also: nearly all actives have a fitted effect of over 60% in size. Also: potency is read from the fitted curve at half-maximal effect. The following applies: Transcreener ADP fluorescence polarization; series mostly up to 50 µM. The method in brief:
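Recombinant human Clk4 (6.25 nM) phosphorylated RS repeat peptide (100 uM) with 1 uM ATP in Tris pH 7.5/MgCl2/EGTA/DTT/Triton buffer for one hour. ADP was quantified by Transcreener competitive fluorescence polarization against an ADP calibration curve.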

The target in test [11] is Ubiquitin carboxyl-terminal hydrolase 1 (Homo sapiens) (UniProt O94782). Kind of test: Inhibitors of USP1/UAF1: Pilot qHTS (AID 504865).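 Also: rhodamine fluorescence freed from ubiquitin-rhodamine substrate followed over time; top concentration of the series differs between compounds; % is scaled to controls: 0 for no effect and ±100 for the full control effect; nearly all actives have a fitted effect of over 35% in size.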 The following applies: purified USP1/UAF1, Ub-rhodamine cleavage fluorescence; series mostly up to 54.9 µM. The method in brief:
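USP1/UAF1 complex (1nM) preincubated with compound 15 min at room temperature, then Ub-Rho substrate (150nM final) added. Fluorescence read kinetically at 480/540 nm, 6 reads every 60 seconds. Buffer: 50mM HEPES pH 7.8, 0.5mM EDTA, 0.1 mg/ml BSA, 1mM TCEP, 0.01% Tween-20.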

Test [12] in a line: Primary qHTS for small molecule stabilizers of the endoplasmic reticulum resident proteome: Secreted ER Calcium Modulated Protein (SERCaMP) assay (AID 1508630). Also: % is scaled to controls: 0 for no effect and ±100 for the full control effect. The following applies: SH-SY5Y GLuc-SERCaMP (Gaussia luciferase released on ER calcium loss) secretion, thapsigargin, luminescence; series mostly up to 38.4 µM. In short, it runs like this: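 GLuc-SERCaMP-expressing SH-SY5Y cells, pretreated 16 h with compound, are challenged with thapsigargin to empty ER calcium stores; after 4 h, coelenterazine is added directly to the medium and luminescence is imaged.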

Test [13] has as its target Cytochrome P450 1A2 (Homo sapiens) (UniProt P05177). Kind of test: p450-cyp1a2 (AID 410; calls by dose curve; also: potency is read from the fitted curve at half-maximal effect;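 as to activity change, negative = inhibition: -100% = full effect of reference inhibitor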). The following applies: recombinant CYP1A2, luciferin-ME demethylation, luminescence; series mostly up to 57 µM. In short, it runs like this:
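Inhibition was calculated relative to 57 uM furafylline (full inhibition). The reaction used human CYP1A2 at 20nM with Luciferin-ME at its Km, 100uM, driven by an NADPH-regenerating system for 60 min at room temperature.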

A short description of test [14]: NFAT Signaling Pathway (AID 444; active = well fitted curve in either direction with a large enough effect, not every such curve was filed as active). The note with it: Jurkat NFAT-bla M1, carbachol, beta-lactamase ratio, 5 h; at 7.69 µM (top of the series) unless noted. The method in brief: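 Jurkat cells with NFAT-driven β-lactamase reporter and co-expressed M1 receptor, stimulated with carbachol (final 1 uM, ~EC50), compound titration, 5 h at 37 °C. CCF4 loaded 1 h at RT; 460/530 nm ratio gave %activity and AC50.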

The target of test [15] is Cytochrome P450 3A4 (Homo sapiens) (UniProt P08684). Kind of test: qHTS Assay for Inhibitors and Substrates of Cytochrome P450 3A4 (AID 884). Also: nearly all actives have a fitted effect of over 50% in size. Also: potency is read from the fitted curve at half-maximal effect. The note with it: recombinant CYP3A4, Luciferin-PPXE luminescence; series mostly up to 57.1 µM. The method in brief: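 20 nM human CYP3A4 with 25 uM Luciferin-PPXE (at KM) in 200 mM KPO4, preincubated 10 min with compound; NADPH regeneration started a 60 min RT reaction. Luciferin detected by luminescence, normalized to 57 uM ketoconazole as full inhibition.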
Chain of Cytochrome P450 3A4 (Homo sapiens) (P08684 whole entry, looked up): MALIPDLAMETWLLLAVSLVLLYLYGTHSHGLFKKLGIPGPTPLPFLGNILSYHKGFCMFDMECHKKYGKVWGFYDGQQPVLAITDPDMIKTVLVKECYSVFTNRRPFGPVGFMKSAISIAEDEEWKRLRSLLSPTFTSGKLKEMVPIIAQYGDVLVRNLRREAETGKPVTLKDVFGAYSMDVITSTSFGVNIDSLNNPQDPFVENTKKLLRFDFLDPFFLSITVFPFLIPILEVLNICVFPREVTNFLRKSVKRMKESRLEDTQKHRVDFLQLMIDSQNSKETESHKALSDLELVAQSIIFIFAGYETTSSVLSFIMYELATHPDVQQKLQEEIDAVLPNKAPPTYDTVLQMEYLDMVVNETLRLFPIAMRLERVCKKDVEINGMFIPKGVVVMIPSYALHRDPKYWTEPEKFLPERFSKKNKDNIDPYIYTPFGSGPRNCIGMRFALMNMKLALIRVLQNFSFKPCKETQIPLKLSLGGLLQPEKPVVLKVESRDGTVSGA

Test [16] shares this target. Put plainly: qHTS Assay for Activators of Cytochrome P450 3A4 (AID 885). Also: nearly all actives have a fitted effect of over 65% in size. The following applies: recombinant CYP3A4, Luciferin-PPXE luminescence, 60 min; series mostly up to 57.1 µM. The method in brief: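 20nM CYP3A4 + 25uM Luciferin-PPXE (=KM), 200mM KPO4; cpd 10 min RT; NADPH regen, 60 min RT; stop w/ detection buffer, 20 min; luminescence. Normalized to 57 uM ketoconazole.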

Test [17] deals with Cytochrome P450 2C19 (Homo sapiens) (UniProt P33261). Put plainly: qHTS Assay for Inhibitors and Substrates of Cytochrome P450 2C19 (AID 899). Also: potency is read from the fitted curve at half-maximal effect; nearly all actives have a fitted effect of over 60% in size. The following applies: recombinant CYP2C19, luciferin-H EGE luminescence; series mostly up to 57.1 µM. The method in brief:
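Luminescent read-out of luciferin formed from Luciferin-H EGE (10uM, equal to KM). Enzyme 5nM in 50mM KPO4; compound added, 10 min at 37C, then NADPH regenerating system for 60 min at 37C. Full inhibition defined by 57uM ketoconazole.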

Test [18] can be described thus: qHTS Assay for Identification of Small Molecule Agonists for Hypoxia Response Element Signaling Pathway (AID 914; active = well fitted activation curve with a large enough effect in the signal ratio, with a control signal flat, not every such curve was filed as active; the % refers to the signal ratio; also: potency is read from the fitted curve at half-maximal effect). The following applies: ME-180 (cervical carcinoma) HRE-bla reporter, beta-lactamase ratio, CoCl2, 17 h; activation: active compounds read high. In short, it runs like this:
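Compounds in a titration series were added to ME-180 reporter cells alongside an EC50 level of CoCl2. After 17 hours, beta-lactamase activity was read as the 460nm/530nm emission ratio of CCF4, giving AC50 values.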

Test [19] has as its target Cytochrome P450 2C9 (Homo sapiens) (UniProt P11712). Put plainly: qHTS Assay for Inhibitors and Substrates of Cytochrome P450 2C9 (AID 883). Also: % is scaled to controls: 0 for no effect and ±100 for the full control effect; nearly all actives have a fitted effect of over 60% in size. The following applies: recombinant CYP2C9, luciferin-H luminescence, 60 min; series mostly up to 57.1 µM. The method in brief: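 10nM CYP2C9 + 100uM Luciferin-H (=KM), 25mM KPO4; cpd 10 min 37C; NADPH regen, 60 min 37C; stop/detect with P450 Glo-Buffer 20 min; luminescence. Norm. to 57uM sulphaphenazole as full inhibition.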

The target of test [20] is Cytochrome P450 2D6 (Homo sapiens) (UniProt P10635). Kind of test: qHTS Assay for Inhibitors and Substrates of Cytochrome P450 2D6 (AID 891).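 Also: luciferin methyl ether substrate demethylated by CYP2D6 with NADPH regeneration; % is scaled to controls: 0 for no effect and ±100 for the full control effect; nearly all actives have a fitted effect of over 60% in size.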 The note with it: recombinant CYP2D6, luciferin-ME EGE luminescence; series mostly up to 57.1 µM. In short, it runs like this:
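Human CYP2D6 (5 nM) with 30 uM Luciferin-ME EGE (at Km) in 100 mM KPO4, compound preincubated 10 min, then NADPH regeneration system for 60 min at room temperature. Luciferin read by luminescence; normalized to 1.43 uM quinidine.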

The structures appear in SMILES notation. Values without a mark were called inactive. Records with an inconclusive call do not appear. The source made the active and inactive calls. Unless noted, calls follow the shape of the dose curve; as a rule, active = well fitted curve in the direction sought with a large enough effect; inconclusive = small, poorly fitted or top-dose-only effect, or another doubt; inactive = no such curve, though single readings can be large; an effect the other way counts as inactive or inconclusive.

This is an account of results in PubChem BioAssay (NCATS).

Chain of Dual specificity protein kinase CLK4 (Homo sapiens) (Q9HAZ1 whole entry, looked up): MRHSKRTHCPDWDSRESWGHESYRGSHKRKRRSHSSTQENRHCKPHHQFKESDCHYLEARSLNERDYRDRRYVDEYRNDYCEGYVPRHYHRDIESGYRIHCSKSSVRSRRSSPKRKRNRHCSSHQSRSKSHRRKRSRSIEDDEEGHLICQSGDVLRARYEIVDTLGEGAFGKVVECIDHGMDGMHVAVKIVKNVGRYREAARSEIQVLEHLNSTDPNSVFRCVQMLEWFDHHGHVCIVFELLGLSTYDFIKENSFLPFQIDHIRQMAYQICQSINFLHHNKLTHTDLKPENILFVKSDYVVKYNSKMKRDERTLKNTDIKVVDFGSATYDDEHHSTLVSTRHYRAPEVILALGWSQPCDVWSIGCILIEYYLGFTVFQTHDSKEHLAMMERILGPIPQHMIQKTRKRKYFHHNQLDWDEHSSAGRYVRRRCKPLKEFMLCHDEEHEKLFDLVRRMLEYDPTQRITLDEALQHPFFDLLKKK
Chain of Cytochrome P450 1A2 (Homo sapiens) (P05177 whole entry, looked up): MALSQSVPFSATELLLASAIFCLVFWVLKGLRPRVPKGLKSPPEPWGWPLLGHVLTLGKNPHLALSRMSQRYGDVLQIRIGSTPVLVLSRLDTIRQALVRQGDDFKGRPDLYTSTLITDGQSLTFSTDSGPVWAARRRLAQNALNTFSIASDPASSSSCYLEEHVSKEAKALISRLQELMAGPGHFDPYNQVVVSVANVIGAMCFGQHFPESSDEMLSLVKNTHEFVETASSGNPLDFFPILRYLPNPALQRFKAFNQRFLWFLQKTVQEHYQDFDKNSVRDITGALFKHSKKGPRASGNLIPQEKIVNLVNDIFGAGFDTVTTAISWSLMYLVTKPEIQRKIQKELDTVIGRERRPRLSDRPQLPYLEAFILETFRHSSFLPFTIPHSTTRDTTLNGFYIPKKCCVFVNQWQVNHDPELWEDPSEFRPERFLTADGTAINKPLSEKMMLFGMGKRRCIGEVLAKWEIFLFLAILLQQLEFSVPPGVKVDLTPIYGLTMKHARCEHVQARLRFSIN
Chain of Ubiquitin carboxyl-terminal hydrolase 1 (Homo sapiens) (O94782 whole entry, looked up): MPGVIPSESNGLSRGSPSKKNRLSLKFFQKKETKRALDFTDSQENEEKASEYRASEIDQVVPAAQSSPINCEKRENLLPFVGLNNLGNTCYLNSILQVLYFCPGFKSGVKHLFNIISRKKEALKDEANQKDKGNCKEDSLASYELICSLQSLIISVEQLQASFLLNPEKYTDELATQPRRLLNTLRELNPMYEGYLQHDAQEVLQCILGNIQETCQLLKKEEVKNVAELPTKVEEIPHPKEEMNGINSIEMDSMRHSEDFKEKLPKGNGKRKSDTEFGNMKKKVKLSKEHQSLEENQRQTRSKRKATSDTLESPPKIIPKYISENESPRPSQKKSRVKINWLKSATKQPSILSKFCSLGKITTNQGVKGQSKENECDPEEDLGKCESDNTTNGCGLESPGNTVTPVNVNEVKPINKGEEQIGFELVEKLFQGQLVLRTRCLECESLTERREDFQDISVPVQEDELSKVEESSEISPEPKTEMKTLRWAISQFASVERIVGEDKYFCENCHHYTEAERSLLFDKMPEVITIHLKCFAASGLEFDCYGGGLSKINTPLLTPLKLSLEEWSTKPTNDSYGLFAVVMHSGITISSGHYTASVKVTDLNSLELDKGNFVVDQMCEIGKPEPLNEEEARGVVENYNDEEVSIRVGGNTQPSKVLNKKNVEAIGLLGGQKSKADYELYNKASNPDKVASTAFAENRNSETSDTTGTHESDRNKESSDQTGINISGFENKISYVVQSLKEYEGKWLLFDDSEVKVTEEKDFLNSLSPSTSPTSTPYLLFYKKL
Chain of Cytochrome P450 2C9 (Homo sapiens) (P11712 whole entry, looked up): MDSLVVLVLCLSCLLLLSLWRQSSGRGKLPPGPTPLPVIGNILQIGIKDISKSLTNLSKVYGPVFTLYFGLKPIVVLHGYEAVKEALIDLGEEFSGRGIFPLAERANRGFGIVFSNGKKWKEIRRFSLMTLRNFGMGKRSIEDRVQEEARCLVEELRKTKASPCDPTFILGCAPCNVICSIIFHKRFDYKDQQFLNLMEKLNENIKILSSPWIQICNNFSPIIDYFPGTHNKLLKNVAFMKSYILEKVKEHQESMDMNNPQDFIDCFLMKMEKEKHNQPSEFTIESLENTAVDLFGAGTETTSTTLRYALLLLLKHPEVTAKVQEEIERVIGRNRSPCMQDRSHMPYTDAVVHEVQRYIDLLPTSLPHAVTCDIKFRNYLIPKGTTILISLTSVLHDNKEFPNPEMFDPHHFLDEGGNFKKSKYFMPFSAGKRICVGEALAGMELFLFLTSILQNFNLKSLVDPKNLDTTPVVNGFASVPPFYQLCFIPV

As to `COc1ccc(Oc2ncc3nc(-c4ccc(F)cc4)c(=O)n(C4CC4)c3n2)cc1`, the Potency in [1] was above 11.4 µM; in test [4], above 9.22 µM; in test [5], above 46 µM. The activity change, negative = inhibition in test [2] was 0.828%. Moreover, the activity, negative = inhibition in test [3] is 14.5%. Moreover, the Potency entry in test [6], in test [7], in test [8], in [9], in [10] and in test [11] was “inactive” in each case. Besides, in test [12], the result was inactive.

Consider `COc1cccc(-c2ccc3ncnc(NC4CC4)c3c2)c1`, for which the Potency in test [1] was above 11.4 µM; in [13], 0.2 µM (active); in [5] it was above 46 µM; in [15], 2 µM (active); in test [17], 1.26 µM (active); in [8], 0.447 µM (active). For the same compound, the Potency was 0.316 µM (active) in test [9] and 0.126 µM (active) in test [10]. The activity change, negative = inhibition in test [14] was 2.56%. Moreover, the Potency entry in [6], in [16] and in test [11] was “inactive” each time. Moreover, in test [12], the outcome was inactive.

Take `CN1CCN(c2ncc3nc(-c4cn(C)c5ccccc45)c(=O)n(CCc4ccccc4)c3n2)CC1`: the Potency in test [1] is above 11.4 µM; in [4], above 9.22 µM; in [5] it was above 46 µM; in [18], 3.16 µM (active). For the same compound, the Potency entry in test [13], in [6], in test [7], in test [16], in test [8] and in test [9] was “inactive” in each case. Besides, the Potency entry in test [10] and in test [11] was “inactive” throughout. Also, the result in test [12] was inactive.

On to `O=c1c(-c2ccc(Cl)cc2)nc2cnc(N3CCOCC3)nc2n1Cc1ccc(F)cc1`, for which the Potency in [1] was above 11.4 µM; in [4] it was above 9.22 µM; in [5], above 46 µM; in [18] it was 3.16 µM (active). Besides, the Potency entry in [13], in test [6], in [19], in test [15], in test [20] and in test [8] was “inactive” each time. In addition, the Potency result in test [9], in test [10] and in test [11] was “inactive” in each case. The outcome in test [12] was inactive.
